Source: PubChem BioAssay (NCI)
Compounds without any hit were thinned out: in the full panel of roughly 79,000, 15% have a hit. Calls of active or inactive are those of the source. Cut-off read from the data, not from the text of the source: active = growth inhibition above about 70%; inactive = the rest.

Columns and labels:
[1] = NCI Yeast Anticancer Drug Screen. Data for the rad52 strain (AID 147);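 note: 0% = growth of vehicle-treated control cultures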; details: S. cerevisiae rad52 mutant growth inhibition, stronger effect = higher value
Outline: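 Compounds are applied to a genetically defined yeast strain lacking normal DNA damage repair, and inhibition of growth is expressed relative to cultures given vehicle only.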

[2] = NCI Yeast Anticancer Drug Screen. Data for the wt1 strain (AID 149);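 note: 0% = growth of vehicle-treated wt1 cultures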; details: S. cerevisiae wt1 strain (SPY 50644) growth inhibition, stronger effect = higher value
Outline: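 Compounds are added to wt1 yeast cultures. Growth is then measured. Inhibition is expressed relative to vehicle-treated controls.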

[3] = NCI Yeast Anticancer Drug Screen. Data for the rad50EPP+ strain (AID 151);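 note: 0% = growth of vehicle-treated control cultures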; details: S. cerevisiae rad50 mutant strain, stronger effect = higher value
Outline: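 Compounds were applied to the rad50EPP+ yeast strain, which bears a defined DNA repair alteration, and growth inhibition was determined relative to vehicle-treated cultures.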

[4] = NCI Yeast Anticancer Drug Screen. Data for the rad50 strain (AID 155);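 note: 0% = growth of vehicle-only cultures of the same strain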; details: S. cerevisiae rad50 strain growth inhibition, stronger effect = higher value
Outline: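 Inhibition values express reduced yeast growth in compound-treated cultures relative to vehicle-treated controls.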

[5] = NCI Yeast Anticancer Drug Screen. Data for the mec2-1 strain (AID 157); details: S. cerevisiae mec2-1 strain, stronger effect = higher value
Outline: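 Strain: mec2-1 (DNA repair/cell cycle alteration). Compound exposure, then growth measured; inhibition expressed relative to vehicle.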

[6] = NCI Yeast Anticancer Drug Screen. Data for the rad14 strain (AID 159);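 note: 0% = growth of vehicle-treated control cultures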; details: S. cerevisiae rad14 strain growth inhibition, stronger effect = higher value
Outline: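 A mutant yeast strain defective in DNA damage repair is treated with compound; inhibition of its growth is scored against untreated, vehicle-exposed cultures.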

[7] = NCI Yeast Anticancer Drug Screen. Data for the sgs1 mgt1 strain (AID 161);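 note: 0% = growth of cultures given vehicle only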; details: S. cerevisiae sgs1 mgt1 strain, stronger effect = higher value
Outline: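 Genetically altered yeast, compound exposure, growth inhibition relative to vehicle.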

[8] = NCI Yeast Anticancer Drug Screen. Data for the cln2 rad14 strain (AID 165);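 note: 0% = growth equal to vehicle treated cultures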; details: S. cerevisiae cln2 rad14 strain, stronger effect = higher value
Outline: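 Compounds are applied to the cln2 rad14 yeast strain, and growth is then compared with that of vehicle-treated cultures to give inhibition.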

[9] = NCI Yeast Anticancer Drug Screen. Data for the bub3 strain (AID 167); details: S. cerevisiae bub3 mutant strain, stronger effect = higher value
Outline: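 Steps: expose the mutant yeast strain to compound; grow alongside vehicle-treated cultures; measure growth; express inhibition against the vehicle cultures.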

[10] = NCI Yeast Anticancer Drug Screen. Data for the wt2 strain (AID 169);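 note: 0% = growth of vehicle-treated yeast cultures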; details: S. cerevisiae wt2 strain growth inhibition, stronger effect = higher value
Outline: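 This strain belongs to a panel of yeast strains with defined genetic alterations in DNA damage repair or cell cycle control. Compounds are applied, and growth inhibition is measured against vehicle-treated cultures.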

[11] = NCI Yeast Anticancer Drug Screen. Data for the mlh1 strain (AID 171);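 note: 0% = growth of vehicle-treated control cultures of the same strain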; details: S. cerevisiae mlh1 strain growth inhibition, stronger effect = higher value
Outline: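 Growth of the mutant yeast strain after compound exposure, expressed as inhibition relative to vehicle-only controls.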

[12] = NCI Yeast Anticancer Drug Screen. Data for the sgs1 strain (AID 173);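 note: 0% = growth of vehicle-only control cultures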; details: S. cerevisiae sgs1 mutant, stronger effect = higher value
Outline: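 Growth of a yeast strain bearing a defined genetic alteration is measured after compound treatment. Inhibition is expressed relative to vehicle-only controls.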

[13] = NCI Yeast Anticancer Drug Screen. Data for the mlh1 rad18 strain (AID 175); details: S. cerevisiae mlh1 rad18 strain growth inhibition, stronger effect = higher value
Outline: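 Read-out is yeast growth inhibition, calculated against vehicle-only controls. The compound was applied to a strain engineered with DNA damage repair alterations.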

[14] = NCI Yeast Anticancer Drug Screen. Data for the rad18 strain (AID 177); details: S. cerevisiae rad18 mutant growth inhibition, stronger effect = higher value
Outline: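 Growth of the mutant yeast strain after compound exposure, normalised to vehicle-only cultures.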

[15] = NCI Yeast Anticancer Drug Screen. Data for the mgt1 strain (AID 153); details: S. cerevisiae mgt1 mutant growth inhibition, stronger effect = higher value
Outline: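 Strain: mgt1 yeast, one of a set carrying defined DNA damage repair or cell cycle control alterations. Compound-treated growth compared with vehicle.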

[16] = NCI Yeast Anticancer Drug Screen. Data for the CLN2oe strain (AID 163);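 note: 0% = growth of vehicle-only control cultures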; details: S. cerevisiae CLN2oe strain, stronger effect = higher value
Outline: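 Growth of a genetically modified yeast strain is measured after compound exposure and compared with cultures given vehicle alone.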

[17] = at 5.0 µM (retest, dose inferred, filed as 0.5)
[18] = at 50.0 µM (retest, dose inferred, filed as 5.0)

Measured: growth inhibition

Cc1ccc(S(=O)(=O)NC(=O)NC2=NC(C)(C)N(c3ccc(Cl)c(Cl)c3)C(N)=N2)cc1
active: [8]; at 50.0 µM 79.4%
inactive: [1]; at 1.2 µM -2% | [1]; at 3.7 µM -2% | [1]; at 11.0 µM -1% | [1]; at 33.0 µM -3% | [1]; at 100.0 µM -3% | [2]; at 1.2 µM -2% | [2]; at 3.7 µM 1% | [2]; at 11.0 µM -1% | [2]; at 33.0 µM -1% | [2]; at 100.0 µM -3% | [3]; at 1.2 µM -2% | [3]; at 3.7 µM -3% | [3]; at 11.0 µM -1% | [3]; at 33.0 µM -2% | [3]; at 100.0 µM 4% | [4]; at 1.2 µM -2% | [4]; at 3.7 µM -4% | [4]; [17] 7% | [4]; at 11.0 µM -5% | [4]; at 33.0 µM -3% | [4]; [18] 1% | [4]; at 50.0 µM -1.3% | [4]; at 100.0 µM -4% | [5]; at 1.2 µM -2% | [5]; at 3.7 µM 2% | [5]; [17] 1% | [5]; at 11.0 µM 4% | [5]; at 33.0 µM -3% | [5]; [18] -3% | [5]; at 50.0 µM -3.35% | [5]; at 100.0 µM -3% | [6]; at 1.2 µM -1% | [6]; at 3.7 µM 0% | [6]; at 11.0 µM 1% | [6]; at 33.0 µM 1% | [6]; at 100.0 µM 0% | [7]; [17] 6% | [7]; [18] -6% | [7]; at 50.0 µM 4.25% | [8]; [17] 1% | [8]; [18] 1% | [9]; at 1.2 µM -2% | [9]; at 3.7 µM -7% | [9]; [17] 1% | [9]; at 11.0 µM -6% | [9]; at 33.0 µM -8% | [9]; [18] -1% | [9]; at 50.0 µM -23.9% | [9]; at 100.0 µM -5% | [10]; at 1.2 µM -3% | [10]; at 3.7 µM -4% | [10]; at 11.0 µM -3% | [10]; at 33.0 µM -4% | [10]; at 100.0 µM -3% | [11]; at 1.2 µM -1% | [11]; at 3.7 µM 0% | [11]; at 11.0 µM -1% | [11]; at 33.0 µM 1% | [11]; at 100.0 µM -3% | [12]; at 1.2 µM -1% | [12]; at 3.7 µM -2% | [12]; at 11.0 µM -1% | [12]; at 33.0 µM -2% | [12]; at 100.0 µM -2% | [13]; [17] 0% | [13]; [18] 47% | [13]; at 50.0 µM 2.35% | [14]; at 1.2 µM -1% | [14]; at 3.7 µM 2% | [14]; at 11.0 µM 4% | [14]; at 33.0 µM 1% | [14]; at 100.0 µM -1%

CSC(=S)Nc1cccc(C)n1
inactive: [1]; at 1.2 µM -6% | [1]; at 3.7 µM -5% | [1]; at 11.0 µM -3% | [1]; at 33.0 µM 23% | [1]; at 100.0 µM 63% | [2]; at 1.2 µM -35% | [2]; at 3.7 µM -24% | [2]; at 11.0 µM -25% | [2]; at 33.0 µM -15% | [2]; at 100.0 µM 3% | [15]; at 1.2 µM -52% | [15]; at 3.7 µM -29% | [15]; at 11.0 µM -11% | [15]; at 33.0 µM 16% | [15]; at 100.0 µM 59% | [4]; at 1.2 µM -25% | [4]; at 3.7 µM -4% | [4]; at 11.0 µM -11% | [4]; at 33.0 µM 28% | [4]; at 50.0 µM 41.8% | [5]; at 1.2 µM -61% | [5]; at 3.7 µM -61% | [5]; at 11.0 µM -58% | [5]; at 33.0 µM -36% | [5]; at 50.0 µM 31.6% | [5]; at 100.0 µM 34% | [6]; at 1.2 µM -19% | [6]; at 3.7 µM -15% | [6]; at 11.0 µM 9% | [6]; at 33.0 µM 2% | [6]; at 100.0 µM 50% | [7]; [17] -18% | [7]; [18] 29% | [7]; at 50.0 µM 45% | [16]; at 1.2 µM -24% | [16]; at 3.7 µM -8% | [16]; at 11.0 µM -13% | [16]; at 33.0 µM 12% | [16]; at 100.0 µM 24% | [8]; [17] 9% | [8]; [18] 65% | [8]; at 50.0 µM 38.2% | [9]; at 1.2 µM -9% | [9]; at 3.7 µM -16% | [9]; [17] 39% | [9]; at 11.0 µM -3% | [9]; at 33.0 µM 15% | [9]; [18] 63% | [9]; at 50.0 µM 54% | [10]; at 1.2 µM -29% | [10]; at 3.7 µM -30% | [10]; at 11.0 µM -31% | [10]; at 33.0 µM -10% | [10]; at 100.0 µM 31% | [11]; at 1.2 µM -42% | [11]; at 3.7 µM -40% | [11]; at 11.0 µM -35% | [11]; at 33.0 µM -12% | [11]; at 100.0 µM 66% | [12]; at 1.2 µM -47% | [12]; at 3.7 µM -49% | [12]; at 11.0 µM -32% | [12]; at 33.0 µM -6% | [12]; at 100.0 µM 62% | [13]; [17] 55% | [14]; at 1.2 µM -20% | [14]; at 3.7 µM -15% | [14]; at 11.0 µM -22% | [14]; at 33.0 µM 9% | [14]; at 100.0 µM 69%
active: [4]; [17] 88% | [4]; [18] 99% | [4]; at 100.0 µM 79% | [5]; [17] 70% | [5]; [18] 99% | [9]; at 100.0 µM 74% | [13]; [18] 99% | [13]; at 50.0 µM 70.1%

O=C1C=CC(=Nc2ccc3c(c2)Cc2cc(NC(=O)C(F)(F)F)ccc2-3)O1
inactive: [1]; at 1.2 µM 4% | [1]; at 3.7 µM 8% | [1]; at 11.0 µM 21% | [1]; at 33.0 µM 33% | [2]; at 1.2 µM 3% | [2]; at 3.7 µM 4% | [2]; at 11.0 µM 11% | [2]; at 33.0 µM 20% | [3]; at 1.2 µM 8% | [3]; at 3.7 µM 40% | [15]; at 1.2 µM 1% | [15]; at 3.7 µM 5% | [15]; at 11.0 µM 12% | [15]; at 33.0 µM 36% | [5]; at 1.2 µM 5% | [5]; at 3.7 µM 14% | [5]; at 11.0 µM 28% | [5]; at 33.0 µM 48% | [7]; [17] 51% | [8]; [17] 7% | [8]; at 50.0 µM 3.55% | [9]; at 1.2 µM -7% | [9]; at 3.7 µM -6% | [9]; [17] 25% | [9]; at 11.0 µM 0% | [9]; at 33.0 µM 13% | [10]; at 1.2 µM 1% | [10]; at 3.7 µM 3% | [10]; at 11.0 µM 15% | [10]; at 33.0 µM 26% | [12]; at 1.2 µM 7% | [12]; at 3.7 µM 15% | [12]; at 11.0 µM 34% | [12]; at 33.0 µM 63% | [14]; at 1.2 µM 4% | [14]; at 3.7 µM 13% | [14]; at 11.0 µM 32% | [14]; at 33.0 µM 57%
active: [1]; at 100.0 µM 97% | [2]; at 100.0 µM 95% | [3]; at 11.0 µM 81% | [3]; at 33.0 µM 91% | [3]; at 100.0 µM 98% | [15]; at 100.0 µM 96% | [5]; [17] 88% | [5]; [18] 95% | [5]; at 50.0 µM 96% | [5]; at 100.0 µM 96% | [7]; [18] 97% | [7]; at 50.0 µM 98.3% | [8]; [18] 93% | [9]; [18] 96% | [9]; at 50.0 µM 87.7% | [9]; at 100.0 µM 96% | [10]; at 100.0 µM 98% | [12]; at 100.0 µM 98% | [13]; [17] 79% | [13]; [18] 94% | [13]; at 50.0 µM 98.3% | [14]; at 100.0 µM 96%
